# Records with an inconclusive call do not appear. Where a call stands in place of a potency, no number is given. The source made the active and inactive calls. Calls come from the whole dose curve; as a rule, active = well fitted cell-killing curve with a large enough effect in the repeat runs; inconclusive = weak or mixed curves, or effect the other way; inactive = flat fitted curve, though single readings scatter.
# Test: qHTS RealTime-Glo MT Cell Viability Assay in HEK293 cells - 0 hour (AID 1224880); note: nearly all actives have a fitted effect of over 45% in size
# Details: RealTime-Glo luminescence; series mostly up to 76.8 µM
# Text: U.S. Tox21 Program National Center for Advancing Translational Sciences [NCATS] NIH Chemical Genomics Center [NCGC] U.S. Environmental Protection Agency [EPA] National Institutes of Environmental Health Sciences [NIEHS] National Toxicology Program [NTP] U.S. Food and Drug Administration [FDA] Tox21 Assay Overview: Measure of cell viability is critical in the cell-base assay. Analysis of cell viability is necessary for the characterization of cell responses to cytotoxic drugs and environmental stress. A RealTime-Glo MT Cell Viability Assay to monitor cell viability in real time of continues cell culture during 40 hours of compound treatment was used to screen Tox21 10K library compounds in Hek293 cells. The RealTime-Glo MT Cell Viability Assay is a nonlytic, homogeneous, bioluminescent method to measure cell viability in real time using a simple, plate-based method. The assay involves adding NanoLuc luciferase and a cell-permeant prosubstrate to cells in culture. Viable cells reduce the proprietary prosubstrate to generate a substrate for NanoLuc luciferase. This substrate diffuses from cells into the surrounding culture medium, where it is rapidly used by the NanoLuc Enzyme to produce a luminescent signal. The signal correlates with the number of viable cells, making the assay well suited for cytotoxicity studies.
# Tox21 Assay Protocol Summary: The mixture of Hek293 cell suspension and reagents were dispensed at 600cells/6 ul/well in 1536-well tissue culture treated black solid bottom plates using a Multidrop dispenser. After the assay plates were incubated at a 37 C/5% CO2 incubator for 5 hours, 23 nL of compounds dissolved in DMSO, positive and negative controls was transferred to the assay plate by a pintool work station. The plates were incubated at 37 C for 40 hours. The luminescence intensity were measured at 0h, 8h, 16h, 24h, 32h and 40h time points using ViewLux plate reader during compound treatment.
# Potency is the fitted concentration of half-maximal effect.
row,Compound,Potency
1,C=C(C)OC(C)=O,inactive
2,CC(C)=CCC/C(C)=C/CO,inactive
3,CCN1CCCC1=O,inactive
4,CCCCOCCOCCSC#N,inactive
5,C[C@]12CC[C@@H]3c4ccc(O)cc4CC[C@H]3[C@@H]1CCC2=O,inactive
6,O=C1CCCCCN1,inactive
7,C[C@]12C[C@H](O)[C@H]3[C@@H](CCC4=CC(=O)CC[C@@]43C)[C@@H]1CC[C@@H]2C(=O)CO,13.8 µM (active)
8,O=C(O)CN(CC(=O)O)CC(=O)O,inactive
9,NC(=O)OCC(COC(N)=O)c1ccccc1,inactive
10,COc1ccccc1NC(=O)CC(C)=O,inactive
11,C[C@]12C=CC(=O)C=C1CC[C@@H]1[C@@H]2C(=O)C[C@@]2(C)[C@H]1CC[C@]2(O)C(=O)CO,inactive
12,CC(C)CC(C)CC(O)CC(C)C (stereo not given),inactive
13,CC(O)COc1ccccc1 (stereo not given),inactive
14,C[C@]12CC[C@@H]3c4ccc(O)cc4C[C@@H](CCCCCCCCCS(=O)CCCC(F)(F)C(F)(F)F)[C@H]3[C@@H]1CC[C@@H]2O (stereo not given in full),inactive
15,COC(=O)c1ccc(C=O)cc1,inactive
16,CCCCOCCOCCOC(C)=O,inactive
17,CCCCC/C(C=O)=C\c1ccccc1,inactive
18,NC(=O)NO,inactive
19,CCCCCCCCCCCCCC(=O)OC(C)C,inactive
20,CN/C(=C\[N+](=O)[O-])NCCSCc1ccc(CN(C)C)o1,inactive

row,Compound,Potency
1,COc1ccccc1O,inactive
2,NC(N)=NC(N)=NCCc1ccccc1,inactive
3,N[C@@H](Cc1c[nH]c2ccccc12)C(=O)O,inactive
4,COc1cc(C=O)ccc1O,inactive
5,COC(=O)C1CCC(C(=O)OC)CC1 (stereo not given),inactive
6,CCN(CC)CCOC(=O)c1ccc(N)cc1,inactive
7,CC1=NN(c2ccccc2)C(=O)C1,inactive
8,Cc1c(N(C)C)c(=O)n(-c2ccccc2)n1C,inactive
9,COC1=CC(=O)C[C@@H](C)[C@]12Oc1c(Cl)c(OC)cc(OC)c1C2=O,inactive
10,CN(C)C=O,inactive
11,CCCCNC(=O)NS(=O)(=O)c1ccc(N)cc1,inactive
12,CCCCCCCCCCCCCCCCCC(=O)OCC(O)CO (stereo not given),inactive
13,COc1cc(O)c(C(=O)c2ccccc2)cc1S(=O)(=O)O,inactive
14,CN(C)Cc1cc(CN(C)C)c(O)c(CN(C)C)c1,inactive
15,COCC(C)N (stereo not given),inactive
16,Cc1cnc(NC(=O)C2=C(O)c3ccccc3S(=O)(=O)N2C)s1,inactive
17,CCOCCO,inactive
18,CC(=O)CCC(C)C,inactive
19,COc1ccc(O)cc1,inactive
20,CC(=O)OC/C=C(C)/C=C/C=C(C)/C=C/C1=C(C)CCCC1(C)C,inactive
